Our source for the composite z-score and z-score values is PubChem BioAssay.

Calls of active or inactive are those of the source.

Assay [1] concerns PRMT1 (protein arginine N-methyltransferase 1). Description: PRMT1 binders on small-molecule microarrays, primary screen, biochemical, small-molecule microarray, 635 nm fluorescence (AID 1088).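 Further: binding of Prmt1 protein to compounds spotted on small-molecule microarray slides.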 The following applies: small-molecule microarray binding, higher = more signal.
Assay [2] in a line: yeast growth modulation, basal conditions, primary screen, YJM789 clinical isolate, OD600, 24 h (AID 1089).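 Further: growth of clinical yeast isolate S. cerevisiae YJM 789 seeded 1000 cells per well; test concentration not given here.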 The following applies: S. cerevisiae YJM789 growth, higher = more signal, called active from +8 up or from −8 down.
The nature of assay [3]: fission yeast growth modulation, primary screen, strain 972, OD600, 24 h, no modulator (AID 1090).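 Further: basal condition with compound alone and no growth modifier present; test concentration not given here.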 The following applies: S. pombe 972 growth, higher = more signal, called active from +8 up or from −8 down.
The nature of assay [4]: S. cerevisiae growth modulation with rapamycin, primary screen, strain BY4716, OD600, 96 h (AID 1091). Further: test concentration not given here. The settings on record: higher = more signal, called active from +8 up or from −8 down.
Assay [5] concerns the target Torsin-1A-interacting protein 2 (Homo sapiens) (UniProt Q8NFQ8). In words: LULL1 binders on small-molecule microarray, primary screen, cell lysate, human LULL1 lysate, 635/667 nm fluorescence (AID 1092).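 Further: probe is lysate of COS7 cells overexpressing human LULL1; score merges per-feature 667 nm fluorescence with signal-to-noise.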 The settings on record: hLULL1 lysate binding, 635 nm fluorescence, higher = more signal.
The nature of assay [6]: E. coli growth modulation, two-sided OD650, primary screen, E. coli filamentation project, strain DRC41, 24 h (AID 1093).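 Further: MC1000 strain lacking acrAB efflux and sulA so SOS filamentation is blocked; test concentration not given here.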 The following applies: OD650, 24 h, higher = more signal, called active from +8 up or from −8 down.
The nature of assay [7]: small-molecule microarray binders of probe aLefty2, primary screen, biochemical, biotinylated probe, 635/667 nm fluorescence (AID 1094).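 Further: score merges spot fluorescence near 667 nm with spot signal-to-noise ratio.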 The settings on record: higher = more signal.
In assay [8] the test system is Noggin (protein binding on small-molecule microarray). In words: Noggin binders on small-molecule microarray, primary screen, biochemical, 635/667 nm fluorescence (AID 1095).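 Further: score merges 667 nm feature fluorescence with signal to noise over triplicate slides.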 The following applies: 635 nm fluorescence, higher = more signal.
Assay [9] addresses Neurogenic locus notch homolog protein 3 (Homo sapiens) (UniProt Q9UM47). Description: NOTCH3 binders on small-molecule microarray, primary screen, biochemical, 635/667 nm fluorescence (AID 1096). The following applies: NOTCH3 binding, 635 nm fluorescence, higher = more signal.
The nature of assay [10]: small-molecule microarray binders of probe aEGFR, primary screen, biochemical, biotinylated probe, 635/667 nm fluorescence (AID 1097).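 Further: probe is a biotinylated anti-EGFR antibody binding compounds printed on slides; score combines fluorescence near 667 nm and signal to noise of each spot.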 The settings on record: higher = more signal.

Torsin-1A-interacting protein 2 (Homo sapiens), sequence (Q8NFQ8 whole entry, looked up): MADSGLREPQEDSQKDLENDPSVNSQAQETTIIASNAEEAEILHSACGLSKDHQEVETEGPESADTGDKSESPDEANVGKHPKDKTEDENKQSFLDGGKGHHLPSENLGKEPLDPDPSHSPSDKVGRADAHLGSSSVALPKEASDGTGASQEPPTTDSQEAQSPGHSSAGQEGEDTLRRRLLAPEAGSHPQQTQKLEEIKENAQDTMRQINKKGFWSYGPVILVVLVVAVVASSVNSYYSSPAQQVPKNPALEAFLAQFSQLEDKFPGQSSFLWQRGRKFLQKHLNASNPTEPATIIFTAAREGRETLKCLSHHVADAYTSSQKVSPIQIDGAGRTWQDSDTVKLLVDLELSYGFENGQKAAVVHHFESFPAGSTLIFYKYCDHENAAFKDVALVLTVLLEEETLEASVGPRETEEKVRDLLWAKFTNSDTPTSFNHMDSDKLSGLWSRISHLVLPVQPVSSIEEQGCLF
Neurogenic locus notch homolog protein 3 (Homo sapiens), sequence (Q9UM47 whole entry, looked up): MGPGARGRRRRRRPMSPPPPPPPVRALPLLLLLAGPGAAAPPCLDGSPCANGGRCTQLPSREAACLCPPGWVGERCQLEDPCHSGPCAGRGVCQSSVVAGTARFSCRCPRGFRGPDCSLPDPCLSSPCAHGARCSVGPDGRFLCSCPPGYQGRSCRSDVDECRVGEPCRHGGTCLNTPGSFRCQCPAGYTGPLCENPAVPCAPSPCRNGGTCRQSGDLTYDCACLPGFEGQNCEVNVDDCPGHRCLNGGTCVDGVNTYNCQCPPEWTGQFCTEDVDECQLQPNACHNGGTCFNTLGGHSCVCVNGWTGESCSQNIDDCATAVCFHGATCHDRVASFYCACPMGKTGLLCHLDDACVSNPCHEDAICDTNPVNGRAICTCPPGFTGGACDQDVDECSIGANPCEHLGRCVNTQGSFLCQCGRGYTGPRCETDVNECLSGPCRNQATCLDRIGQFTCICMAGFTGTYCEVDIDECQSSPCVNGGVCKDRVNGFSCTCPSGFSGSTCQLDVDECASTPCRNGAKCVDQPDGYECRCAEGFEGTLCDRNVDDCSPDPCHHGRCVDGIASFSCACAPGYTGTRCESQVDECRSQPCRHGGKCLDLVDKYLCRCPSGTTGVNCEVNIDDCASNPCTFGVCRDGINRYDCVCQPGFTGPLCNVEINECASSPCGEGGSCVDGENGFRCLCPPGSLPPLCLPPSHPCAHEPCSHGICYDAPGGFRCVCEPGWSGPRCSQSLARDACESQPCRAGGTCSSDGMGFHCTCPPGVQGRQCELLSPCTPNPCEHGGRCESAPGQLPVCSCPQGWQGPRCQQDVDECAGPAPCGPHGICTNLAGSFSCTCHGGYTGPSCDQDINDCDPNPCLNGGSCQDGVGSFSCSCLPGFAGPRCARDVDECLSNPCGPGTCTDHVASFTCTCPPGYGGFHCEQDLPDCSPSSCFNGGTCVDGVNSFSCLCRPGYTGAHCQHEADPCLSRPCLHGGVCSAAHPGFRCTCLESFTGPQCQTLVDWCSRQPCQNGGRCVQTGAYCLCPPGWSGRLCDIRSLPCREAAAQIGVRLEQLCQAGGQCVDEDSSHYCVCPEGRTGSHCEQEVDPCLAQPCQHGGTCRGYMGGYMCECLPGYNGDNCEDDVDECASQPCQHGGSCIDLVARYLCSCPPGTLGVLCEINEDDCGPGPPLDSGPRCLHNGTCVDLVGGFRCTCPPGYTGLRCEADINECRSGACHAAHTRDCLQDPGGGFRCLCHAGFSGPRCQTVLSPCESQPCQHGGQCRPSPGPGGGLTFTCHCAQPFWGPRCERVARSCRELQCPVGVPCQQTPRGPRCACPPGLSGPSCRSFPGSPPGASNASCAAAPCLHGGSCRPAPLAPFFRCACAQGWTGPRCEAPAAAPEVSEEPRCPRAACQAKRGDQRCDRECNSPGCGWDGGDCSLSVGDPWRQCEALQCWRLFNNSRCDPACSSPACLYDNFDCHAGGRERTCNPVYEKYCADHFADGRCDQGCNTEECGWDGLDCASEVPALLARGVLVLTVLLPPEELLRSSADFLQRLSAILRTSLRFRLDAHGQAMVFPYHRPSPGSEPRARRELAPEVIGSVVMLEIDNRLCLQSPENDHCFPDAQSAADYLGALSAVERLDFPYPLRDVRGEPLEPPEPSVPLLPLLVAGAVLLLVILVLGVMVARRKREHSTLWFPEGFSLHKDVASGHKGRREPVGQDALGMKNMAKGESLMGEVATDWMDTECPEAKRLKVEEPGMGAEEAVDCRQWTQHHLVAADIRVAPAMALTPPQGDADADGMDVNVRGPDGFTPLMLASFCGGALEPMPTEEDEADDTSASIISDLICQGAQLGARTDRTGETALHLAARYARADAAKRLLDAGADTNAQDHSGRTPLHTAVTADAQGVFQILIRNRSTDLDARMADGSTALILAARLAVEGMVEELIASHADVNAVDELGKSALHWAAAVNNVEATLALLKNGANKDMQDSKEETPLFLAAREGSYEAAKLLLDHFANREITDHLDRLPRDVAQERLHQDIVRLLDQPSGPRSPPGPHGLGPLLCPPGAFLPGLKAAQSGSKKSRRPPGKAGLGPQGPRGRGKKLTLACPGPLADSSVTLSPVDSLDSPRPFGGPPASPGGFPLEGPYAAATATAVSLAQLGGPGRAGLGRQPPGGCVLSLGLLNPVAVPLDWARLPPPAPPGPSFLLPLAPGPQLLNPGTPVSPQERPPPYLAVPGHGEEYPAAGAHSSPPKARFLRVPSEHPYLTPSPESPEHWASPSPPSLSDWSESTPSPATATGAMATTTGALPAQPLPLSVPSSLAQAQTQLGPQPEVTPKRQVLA

Regarding `COC(=O)c1c(CC[C@@H](CO)NC(=O)N[C@H](Cc2ccccc2)Cn2cc(-c3ccccn3)nn2)oc(C(C)=O)c1C(=O)OC`, the composite z-score in assay [1] was 0.73; in [5], 1.68; in [7], -0.207; in [8], -0.151; in [9], 0.0619; in assay [10], -0.096. The z-score in assay [2] is -0.413 (inactive); in assay [3], 0.0254 (inactive); in assay [4], -0.398 (inactive); in [6] it was -0.419 (inactive).
Consider `CCCNC(=O)[C@@H]1c2ccccc2C(=O)N(Cc2ccccc2OC)[C@H]1c1ccc(CO)cc1`, for which the composite z-score in assay [1] was 0.286; in assay [5] it was 3.06; in assay [7] it was -0.139; in assay [8] it was 0.986; in assay [9] it was 1.11; in assay [10], -0.142. For the same compound, the z-score in assay [2] is 0.105 (inactive); in assay [3], -0.19 (inactive); in [4], 0.353 (inactive); in assay [6] it was 0.387 (inactive).
In the case of `CC(C)CCC[C@@H](C)[C@H]1CC[C@@]2(C)C3=C(CC[C@]12C)[C@@]1(C)CC[C@H](OC(=O)c2ccc(C(F)(F)F)nc2)C(C)(C)C1CC3` (stereo not given in full), the composite z-score is -0.431 in assay [1]; 0.282 in assay [5]; -0.233 in assay [7]; 0.52 in [8]; 0.483 in [9]; -0.1 in assay [10]. Besides, the z-score in assay [2] was -1.64 (inactive); in assay [3] it was -0.769 (inactive); in [4], -0.455 (inactive); in assay [6] it was 3.05 (inactive).
As for `CCCCCN1CC=CC23O[C@@H]4C=CCOC(=O)[C@@H]4[C@H]2C(=O)N(C(C)CO)[C@@H]3C1=O` (stereo not given in full), the composite z-score in assay [1] is -0.508; in [5], -0.952; in assay [7], -0.174; in assay [8] it was -1; in assay [9] it was -0.553; in [10], -0.296. Moreover, the z-score was -0.076 (inactive) in [2], -0.226 (inactive) in [3], 0.0795 (inactive) in [4] and 0.266 (inactive) in assay [6].
As for `COCCOC(=O)N1C(=O)[C@@]2(c3cc(C#Cc4ccc(OC)cc4)ccc31)[C@H](c1ccc(O)cc1)N1[C@H](c3ccccc3)[C@H](c3ccccc3)OC(=O)[C@H]1[C@@H]2C(=O)Nc1nc2ccccc2s1`, the composite z-score in assay [1] is 1.56; in [5], 2.06; in [7], -0.0376; in assay [8] it was 1.09; in assay [9] it was 1.08; in [10] it was -0.0103. Also, the z-score is 0.15 (inactive) in assay [2], 0.0615 (inactive) in assay [3], 0.684 (inactive) in assay [4] and -0.944 (inactive) in [6].
With `COC(=O)[C@]1(CCC(=O)OC(C)(C)C)N=C(c2ccc(OCCCO)cc2)O[C@@H]1c1ccccc1`, the composite z-score is 1.14 in assay [1]; 1.4 in assay [5]; 0.289 in assay [7]; -0.499 in [8]; 0.0628 in assay [9]; -0.0689 in [10]. The z-score in assay [2] was -0.401 (inactive); in assay [3] it was -1.72 (inactive); in assay [4] it was 1.97 (inactive); in assay [6] it was 2.85 (inactive).
As to `COCCOC(=O)N1C(=O)[C@@]2(c3cc(C#CC4(O)CCCCCC4)ccc31)[C@H](c1ccccc1OCCO)N1[C@H](c3ccccc3)[C@H](c3ccccc3)OC(=O)[C@H]1[C@@H]2C(=O)N1CCc2cc(OC)c(OC)cc2C1`, the composite z-score was 1.55 in [1]; 2.96 in assay [5]; -0.0903 in assay [7]; 1.24 in [8]; 1.05 in assay [9]; 0.0092 in assay [10]. The z-score in assay [2] was 2.46 (inactive); in assay [3], 2.71 (inactive); in assay [4], 5.86 (inactive); in assay [6], 0.339 (inactive).
Take `O=C1C2C=CC(C(O)C=Cc3ccc([N+](=O)[O-])cc3)N(Nc3ccccc3F)C2C(=O)N1c1ccccc1` (stereo not given): the composite z-score was found to be 1.57 in [1]; 3.1 in [5]; 0.0511 in assay [7]; 0.0689 in [8]; 0.994 in assay [9]; 0.293 in assay [10]. In addition, the z-score in [2] is 0.612 (inactive); in [3], 2.1 (inactive); in [4], 1.47 (inactive); in [6], -1.04 (inactive).
